# Experimental data taken from paper PMC4336329 (PLoS ONE, 2015).
# Out of some 310,000 compounds screened, about 14,000 (4.5%) showed an effect of 50% or more. The effect is printed as a negative number. The full list was thinned out, with strong results kept by preference.
# Biological target: human ether-à-go-go-related gene (hERG) potassium channel (human, UniProt Q12809)
# Experiment: primary screen, population patch clamp on CHO cells stably expressing hERG; higher = less effect of the substance
# 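Note: peak tail current of the secondary pulse compared with the same well before compound.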
# Chain of human ether-à-go-go-related gene (hERG) potassium channel (Q12809 whole entry, looked up): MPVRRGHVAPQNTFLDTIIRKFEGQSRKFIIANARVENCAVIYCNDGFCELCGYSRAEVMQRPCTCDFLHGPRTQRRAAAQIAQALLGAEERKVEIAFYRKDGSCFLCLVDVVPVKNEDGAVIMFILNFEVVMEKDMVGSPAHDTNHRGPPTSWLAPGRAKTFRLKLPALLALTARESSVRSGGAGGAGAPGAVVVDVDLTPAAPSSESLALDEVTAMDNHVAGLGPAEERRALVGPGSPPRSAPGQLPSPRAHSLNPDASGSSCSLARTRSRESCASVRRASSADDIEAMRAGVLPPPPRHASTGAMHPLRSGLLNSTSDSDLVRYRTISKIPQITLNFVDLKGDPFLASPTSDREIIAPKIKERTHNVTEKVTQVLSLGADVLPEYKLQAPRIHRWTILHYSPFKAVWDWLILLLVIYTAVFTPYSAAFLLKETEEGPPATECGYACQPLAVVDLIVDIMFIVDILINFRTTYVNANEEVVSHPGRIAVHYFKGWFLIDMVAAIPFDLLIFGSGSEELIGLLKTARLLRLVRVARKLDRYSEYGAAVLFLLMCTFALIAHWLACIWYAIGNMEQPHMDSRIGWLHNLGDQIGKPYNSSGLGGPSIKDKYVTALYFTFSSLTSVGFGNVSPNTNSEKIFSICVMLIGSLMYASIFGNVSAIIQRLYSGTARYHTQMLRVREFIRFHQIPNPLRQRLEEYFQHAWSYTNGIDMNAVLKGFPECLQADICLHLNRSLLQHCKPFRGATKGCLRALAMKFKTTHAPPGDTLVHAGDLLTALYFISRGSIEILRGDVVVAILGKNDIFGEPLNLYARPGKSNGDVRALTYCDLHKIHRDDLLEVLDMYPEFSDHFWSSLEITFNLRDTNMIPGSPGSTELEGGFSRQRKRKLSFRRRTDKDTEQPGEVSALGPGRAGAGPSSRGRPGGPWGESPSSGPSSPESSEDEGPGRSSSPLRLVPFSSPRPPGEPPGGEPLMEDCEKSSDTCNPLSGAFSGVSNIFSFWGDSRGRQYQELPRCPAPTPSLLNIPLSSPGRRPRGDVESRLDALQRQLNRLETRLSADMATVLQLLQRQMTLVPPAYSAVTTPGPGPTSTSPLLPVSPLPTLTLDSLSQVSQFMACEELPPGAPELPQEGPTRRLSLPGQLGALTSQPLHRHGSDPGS
row,SMILES,"hERG current change (%, negative = inhibition) at 10uM [%]"
1,CSc1ccccc1C(=O)NCCOc1cccc(C)c1,17.7
2,CCOC(=O)c1cnc(SCC(=O)Nc2nc(C)c(C)s2)nc1N,-61.9
3,O=C(NC1CCCCC1)c1cc([N+](=O)[O-])ccc1N1CCOCC1,-13.8
4,COc1cccc(C(=O)Nc2cc(NC(=O)c3cccs3)ccc2C)c1OC,-14
5,Cc1c(Cl)cccc1-n1c(SCC(=O)N(C)Cc2ccccc2)nnc1-c1ccncc1,-49.5
6,CCCCN(C(=O)c1ccc2c(c1)S(=O)(=O)N=C1CCCCCN12)c1c(N)n(CCCC)c(=O)[nH]c1=O,8.23
7,CC(=NCCCn1ccnc1)c1c(C)[nH]n(-c2ccc([N+](=O)[O-])cc2)c1=O,-69.3
8,COc1ccc(-c2coc3c(CN4CCCCC4)c(O)c(CN4CCCCC4)c(O)c3c2=O)cc1,-79.2
9,COCCN1CC(C(=O)NCc2ncccc2C)CCC1=O (centres unmarked),22.6
10,Cc1cccc(-c2nnn(Cc3nnc(NC(=O)c4ccccc4)s3)n2)c1,4.02
11,COc1ccc(-c2c3c(=O)n(C)c(=O)n(C)c3cn2NC(C)=O)cc1,12.2
12,COC(=O)c1ccc(CSc2nnc(NC(C)C)s2)o1,29.8
13,Cc1ccc(NC(=S)Nc2c(C)n(C)n(-c3ccccc3)c2=O)cc1Cl,-22.7
14,Cc1c(C(=O)NC2CCN(Cc3ccccc3)C2)oc2c(Cl)cccc12 (centres unmarked),-71.8
15,O=[N+]([O-])c1cc(CN2CCCC2)ccc1Sc1ccc(Cl)cc1,-93.8
16,CN(Cc1ccccc1Cl)C(=O)C1CCC(=O)N(CCc2cccc(F)c2)C1 (centres unmarked),-52.5
17,CC1CCN(Cc2c(C(=O)N3CCc4ccccc4C3)nc3ccc(Cl)cn23)CC1,-31.7
18,CN1C(=O)/C(=C/c2cccn2-c2ccc3ccccc3c2)C(=O)NC1=S,12.2
19,CCN1C=C(Cc2cccs2)C2=C(C1)C(c1cccs1)C(C#N)=C(N)O2 (centres unmarked),-16.8
20,COc1ccccc1CN1CC(=O)N2CSC[C@H]2C1=O,10.3
21,COc1cc(Cl)c(CN2CCCC(CO)(Cc3cccc(Cl)c3)C2)cc1OC (centres unmarked),-45.6
22,COc1ccc(OC)c(C2C(C(=O)c3cc4ccccc4o3)=C(O)C(=O)N2c2cc(C)on2)c1 (centres unmarked),2.7
23,CCN(Cc1ccncc1)C(=O)c1cc(COc2ccc(F)cc2F)on1,-36
24,CCOC(=O)C(NC(=O)CC)(Nc1ccc(S(=O)(=O)Nc2ncccn2)cc1)C(F)(F)F (centres unmarked),22.5
25,O=C(O)c1ccc(Nc2cccc(F)c2)c([N+](=O)[O-])c1,17.7
26,CCC(=O)N/N=c1/sc2ccccc2n1C,13.9
27,Cc1ccc(N(Cc2ccccc2)C(=O)c2cc(S(=O)(=O)N3CCOCC3)ccc2F)cc1,-10.2

row,SMILES,"hERG current change (%, negative = inhibition) at 10uM [%]"
1,O=C(O)CN1C(=O)/C(=C2\SC(=S)N(C(Cc3ccccc3)C(=O)O)C2=O)c2ccccc21 (centres unmarked),2.15
2,CCn1cc(CNCc2cn[nH]c2-c2cc3ccccc3o2)cn1,-14.1
3,CCN1CCN(c2ccc(S(=O)(=O)N3CCOCC3)cc2NC(=O)c2ccc(F)cc2Cl)CC1,-35.7
4,NC(=O)NC1NC(=O)NC1=O (centres unmarked),11.9
5,Clc1cccc(Oc2cnc3ccccc3n2)c1,-25.8
6,[Br-].c1ccc(-c2c[n+]3c(n2-c2ccccc2)SCC3)cc1,-28.4
7,Cc1cc(C(=O)N2CCN(c3ccc([N+](=O)[O-])cc3)CC2)n[nH]1,-78.5
8,COCCN1CCN(Cc2cn(C)nc2-c2ccc(Oc3ccccc3)cc2)CC1,-65.2
9,Cn1c(-c2ccc3c(c2)OCO3)cnc1NCc1cccc(Cl)c1.O=C(O)C(=O)O,-74
10,CN1C2CCC1CC(NC(=O)CSc1ccc(Cl)cc1)C2 (centres unmarked),-8.94
11,O=C(Cc1ccccc1)N1CCC(C(=O)N2CCN(c3ccc(F)cc3)CC2)CC1,-56.6
12,COc1cccc(NCc2nnc(SCC(=O)NC3CCS(=O)(=O)C3)n2C2CCCCC2)c1 (centres unmarked),12.7
13,COc1ccccc1N1CCN(S(=O)(=O)/C=C/c2ccccc2)CC1,-11.3
14,O=C(CSc1nnc(COc2ccc3c(c2)CCCC3)o1)Nc1ccc(F)cc1,10.2
15,CCOC(=O)C1CCCCN1C(=O)CCc1c(C)nc2cc(-c3ccccc3)nn2c1C (centres unmarked),-64.4
16,CC1CCCCN1C(=O)c1ccc(COc2ccc([N+](=O)[O-])cc2)o1 (centres unmarked),-69.9
17,Cc1ccc2nc(C3CCN(CC(=O)N4CCCCCC4)CC3)[nH]c2c1,-22.2
18,CNC(=S)N1CCN(c2ccc(Cl)c(Cl)c2)CC1,-6.17
19,COc1ccc(NC(C)=O)cc1S(=O)(=O)N(C)Cc1c(C)nn(-c2ccccc2)c1C,-13
20,CCCC(NC(=O)COc1cc2c(c3oc(=O)cc(C)c13)CCC(C)(C)O2)C(=O)O (centres unmarked),18.4
21,Cc1ccc(NC(=O)CSCC(=O)NC2(C)CCS(=O)(=O)C2)cc1 (centres unmarked),5.44
22,Cn1cc(CNCc2cn[nH]c2-c2ccc(F)cc2)c(-c2ccc3c(c2)OCCO3)n1,-21.6
23,Cc1csc2c(N3CCN(C(=O)Nc4ccc(OC(F)(F)F)cc4)CC3)ncnc12,-32.9
24,COc1ccc(/C=C/C2=CCN(C)CC2)cc1.Cl,-19.7
25,Cc1nc2ccc(NC(=O)[C@@H](NC(=O)c3c(F)cccc3F)C(C)C)cc2s1,1.84
26,O=C(NN=C1C2CC3CC1CC(Cl)(C3)C2)c1cccs1,8.54
27,CCCN(CCC)CCCNC(=O)c1cn(-c2ccc(OC)cc2)c(=O)c2ccccc12,-48

row,SMILES,"hERG current change (%, negative = inhibition) at 10uM [%]"
1,O=C(COC(=O)c1ccccc1O)Nc1ccc(S(=O)(=O)N2CCCCC2)cc1,3.29
2,CSc1cccc(NC(=S)N2CCC(c3ccccc3)C2)c1 (centres unmarked),7.54
3,O=C1S/C(=C\c2ccc(Cl)cc2)C(=O)N1CCn1cnnn1,-0.978
4,COc1ccc(C2C(C(=O)c3cccs3)=C(O)C(=O)N2Cc2cccnc2)cc1OC (centres unmarked),5.03
5,CCN(CC(=O)Nc1ccc2c(c1)OCCO2)C(=O)/C=C/c1ccc(F)cc1,-7.2
6,COc1ccc(NC(=O)N2CCC(Cc3ccccc3)CC2)cc1,-3.45
7,COc1ccc(C(=O)N2CCN(Cc3ccccc3)CC2)cc1[N+](=O)[O-],-52
8,CC(=O)c1sc(NC(=O)c2cc(S(=O)(=O)N3CCOCC3)ccc2F)nc1C,-1.54
9,Cc1ccc(S(=O)(=O)NCc2ccccc2)cc1C(=O)NC1CCCCC1,15.9
10,COCCn1c(SC2CCOC2=O)nc2ccccc2c1=O (centres unmarked),-31
11,CCOC(=O)C1CCN(S(=O)(=O)c2ccc3c(c2)N(C(C)=O)CCO3)CC1,-67.2
12,Cc1oc(-c2cc3c(cc2Cl)OCO3)nc1CN1CCCC(C(=O)N2CCOCC2)C1 (centres unmarked),-24.7
13,CCOC(=O)c1sc(=S)n(-c2ccccc2Cl)c1C,-13.8
14,NS(=O)(=O)c1ccc(CCNC(=O)CNS(=O)(=O)c2cccc(Br)c2)cc1,13.2
15,Cc1cc(C)cc(N(CCC(=O)Nc2nnc(C3CC3)s2)S(=O)(=O)c2ccc(Cl)cc2)c1,4.63
16,O=C(Nc1cccc(-c2cccc(F)c2)c1)C1CCN(C2CCC2)CC1,-71.5
17,CCOc1ccc(N(CC(=O)NC2CCCC2)C(=O)CCC(=O)Nc2nc(C)cs2)cc1,-28.8
18,CCOC(=O)c1sc2nc(CSc3ccccc3)nc(NCCN(C)C)c2c1C,-17.4
19,COC(=O)c1ccc(OCC(O)CN(CCO)CCO)cc1 (centres unmarked),-3.29
20,O=C(Nc1ccc(Cl)cc1)c1ccc(CN2CCc3ccccc3C2)cc1,13.7
21,CCN(CC(=O)NCc1cccs1)C(=O)CN(C)S(=O)(=O)c1ccc(C)cc1,-27.3
22,CN1C2CCC1CC(NC(=O)CSCc1ccc(Cl)cc1Cl)C2 (centres unmarked),-57.4
23,COc1ccc(NC(=O)NCCCN2CCc3ccccc3C2)cc1,-69.2
24,CC(C)CN(CCCNC(=O)CN1C(=O)COc2ccc(S(=O)(=O)N3CCCC3)cc21)CC(C)C,-5.33
25,Cc1cc(NC(=O)CSc2nc3c(sc4ccccc43)c(=O)n2CCc2ccccc2)n[nH]1,-19.6
26,CN1CCN(CC(=O)Nc2ccc([N+](=O)[O-])cc2Br)CC1,-70.9
